Measured values taken from PubChem BioAssay.
The source made the active and inactive calls. Unless noted, the rule behind the calls is not given here.

Assays:
[1] = tested on: Wnt5a (protein binding on small-molecule microarray); experiment: small molecules binding Wnt5a protein – biophysical, small-molecule microarray, 635/667 nm fluorescence, primary screen (AID 1142); settings: 635 nm fluorescence, higher = more signal;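 note: fluorescence read at 667 nm with signal to noise per printed feature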
[2] = ATP-based viability of Huh7 replicon cells – cell-based, CellTiter-Glo luminescence, basal, 48 h, cytotoxicity control for HCV replication inhibitor project, primary screen (AID 1143); settings: higher = more signal, called active from +8 up or from −8 down;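 note: Huh7 hepatoma cells carrying a hepatitis C replication reporter with no stimulus; test concentration not given here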
[3] = Pseudomonas biofilm growth suppression – PAO1 strain, BacTiter-Glo luminescence, LB-PBS, primary screen (AID 1144); settings: P. aeruginosa PAO1 biofilm, 12 h, higher = more signal
[4] = basal CRE-LacZ reporter activity in PC12 – cell-based, unstimulated, primary screen (AID 1145); settings: no forskolin, luminescence, 4.5 h, higher = more signal, called active from +8 up or from −8 down
[5] = forskolin-driven CRE-LacZ activity in PC12 – cell-based, CRE-LacZ reporter, forskolin-stimulated, primary screen (AID 1146); settings: luminescence, 4.5 h, higher = more signal, called active from +8 up or from −8 down;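 note: PC12 cells with 6xCRE LacZ reporter stimulated by forskolin 10 µM; beta-galactosidase reporter signal reflecting CREB driven transcription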
[6] = biological target: Streptavidin (Streptomyces avidinii) (UniProt P22629); experiment: compounds binding control protein streptavidin – biophysical, small-molecule microarray, 635/667 nm fluorescence, artefact control for SMM compound annotation, primary screen (AID 1147); settings: higher = more signal;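 note: signal reflects streptavidin binding to arrayed compounds as a control protein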
[7] = probe aInhba binding on compound microarray – biochemical, small-molecule microarray, 635/667 nm fluorescence, primary screen (AID 1148); settings: higher = more signal;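 note: score merges 667nm spot fluorescence with signal-to-noise for antibody binding to printed compounds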
Torsin-1A (Homo sapiens) [8] = biological target: Torsin-1A (Homo sapiens) (UniProt O14656); experiment: TOR1A wild-type binding on microarray – cell lysate, small-molecule microarray, lysate, 635/667 nm, primary screen (AID 1149); settings: COS7 hTOR1A-WT lysate, 635 nm fluorescence, higher = more signal
Torsin-1A (Homo sapiens) [9] = biological target: Torsin-1A (Homo sapiens) (UniProt O14656); experiment: torsin A mutant lysate binding on microarrays – cell lysate, small-molecule microarray, COS7 lysate, 635/667 nm fluorescence, primary screen (AID 1150); settings: COS7 hTOR1A mutant lysate, 635 nm fluorescence, higher = more signal;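 note: score pools 667 nm emission and signal to noise measuring lysate protein binding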
[10] = tested on: Sonic hedgehog protein (Shh); experiment: Sonic hedgehog microarray binding compounds – biochemical, small-molecule microarray, 635/667 nm fluorescence, primary screen (AID 1151); settings: 635 nm fluorescence, higher = more signal;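 note: Shh protein binding to compounds spotted on small-molecule microarray slides; score combines spot fluorescence intensity with signal-to-noise across triplicate slides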
[11] = optical density shifts of acrAB sulA E. coli – strain DRC41, OD650, 48 h, E. coli filamentation inducer project, primary screen (AID 1152); settings: higher = more signal, called active from +8 up or from −8 down;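 note: E. coli MC1000 strain DRC41 lacking acrAB efflux pump and sulA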
[12] = probe aLefty1 binding on compound microarray – biochemical, small-molecule microarray, 635/667 nm fluorescence, primary screen (AID 1153); settings: higher = more signal;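 note: score merges spot fluorescence with signal-to-noise ratio from the scanned slide images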
[13] = plasmodial surface anion channel blockers, osmotic lysis – cell-based, P. falciparum Indochina, OD700, 1 h, primary screen (AID 1154); settings: P. falciparum Indochina infected RBC osmotic lysis, higher = more signal, called active from +8 up or from −8 down
[14] = plasmodial surface anion channel blockers, osmotic lysis – cell-based, P. falciparum Indochina, OD700, 2 h, primary screen (AID 1155);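 note: lysis reports solute entry through the parasite surface anion channel PSAC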; settings: P. falciparum Indochina infected erythrocytes, higher = more signal, called active from +8 up or from −8 down
[15] = changes in parasitized red cell lysis, either direction – P. falciparum Indochina, OD700, 3 h, PSAC antagonist project, primary screen (AID 1156); settings: P. falciparum-infected erythrocytes, osmotic lysis, higher = more signal, called active from +8 up or from −8 down
[16] = plasmodial surface anion channel blockers, osmotic lysis – cell-based, P. falciparum Indochina, OD700, 18 h, primary screen (AID 1157); settings: P. falciparum Indochina infected erythrocytes, osmotic lysis OD700, 18 h; higher = more signal, called active from +8 up or from −8 down
[17] = S6 kinase pathway phospho-S6 level changes – cell-based, A549, cytoblot, luminescence, serum-stimulated, primary screen (AID 1158); settings: 5 h, higher = more signal;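 note: serum-stimulated A549 lung adenocarcinoma cells; signal is phosphorylated S6 detected by cytoblot immunostaining with HRP secondary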
[18] = biological target: NADPH oxidase 2 (Homo sapiens) (UniProt P04839); experiment: compounds shifting NOX2 Amplex Red fluorescence – cell-based, HEK293-NOX2, PMA-stimulated, NOX inhibitor project, primary screen (AID 1159); settings: 45 min, higher = more signal, called active from +8 up or from −8 down; note: test concentration not given here
[19] = biological target: NADPH oxidase 4 (Homo sapiens) (UniProt Q9NPH5); experiment: compounds shifting NOX4 Amplex Red fluorescence – cell-based, HEK293-NOX4, tetracycline-induced, NOX inhibitor project, primary screen (AID 1160); settings: HEK293-NOX4, Amplex Red H2O2 fluorescence, 45 min; higher = more signal, called active from +8 up or from −8 down
[20] = biological target: NADPH oxidase 5 (Homo sapiens) (UniProt Q96PH1); experiment: compounds shifting NOX5 Amplex Red fluorescence – cell-based, HEK293-NOX5, NOX inhibitor project, primary screen (AID 1161); settings: HEK293-NOX5, ionomycin, 45 min, higher = more signal
NADPH oxidase 5 (Homo sapiens), sequence (Q96PH1 whole entry, looked up): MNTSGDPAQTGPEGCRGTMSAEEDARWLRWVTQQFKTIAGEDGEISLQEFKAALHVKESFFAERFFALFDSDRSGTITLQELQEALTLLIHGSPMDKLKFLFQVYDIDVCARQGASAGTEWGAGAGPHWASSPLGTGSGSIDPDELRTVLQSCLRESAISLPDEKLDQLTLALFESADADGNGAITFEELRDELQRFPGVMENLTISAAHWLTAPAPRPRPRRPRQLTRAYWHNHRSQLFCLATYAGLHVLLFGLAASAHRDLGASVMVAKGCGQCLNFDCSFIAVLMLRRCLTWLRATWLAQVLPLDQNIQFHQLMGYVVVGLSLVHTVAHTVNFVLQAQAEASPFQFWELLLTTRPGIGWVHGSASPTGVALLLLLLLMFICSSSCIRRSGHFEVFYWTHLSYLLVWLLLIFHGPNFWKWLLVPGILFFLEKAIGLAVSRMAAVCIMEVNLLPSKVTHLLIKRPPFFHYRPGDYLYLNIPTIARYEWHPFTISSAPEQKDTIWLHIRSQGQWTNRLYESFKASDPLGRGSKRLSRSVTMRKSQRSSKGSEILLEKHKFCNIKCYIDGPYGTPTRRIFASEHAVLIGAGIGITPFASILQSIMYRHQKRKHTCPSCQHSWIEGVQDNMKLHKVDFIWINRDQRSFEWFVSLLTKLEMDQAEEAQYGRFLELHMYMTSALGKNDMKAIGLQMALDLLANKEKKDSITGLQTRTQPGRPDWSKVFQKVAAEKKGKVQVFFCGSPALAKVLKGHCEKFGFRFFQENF

Torsin-1A (Homo sapiens), sequence (O14656 whole entry, looked up): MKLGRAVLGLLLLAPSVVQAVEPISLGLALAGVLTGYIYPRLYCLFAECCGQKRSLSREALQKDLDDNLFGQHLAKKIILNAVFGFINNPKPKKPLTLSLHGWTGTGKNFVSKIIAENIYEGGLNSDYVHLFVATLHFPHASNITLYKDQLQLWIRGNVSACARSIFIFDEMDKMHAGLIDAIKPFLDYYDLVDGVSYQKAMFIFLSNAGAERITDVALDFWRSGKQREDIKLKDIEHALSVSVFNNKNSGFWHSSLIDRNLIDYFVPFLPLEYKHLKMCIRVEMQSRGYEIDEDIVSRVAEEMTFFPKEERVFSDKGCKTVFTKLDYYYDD
Streptavidin (Streptomyces avidinii), sequence (P22629 whole entry, looked up): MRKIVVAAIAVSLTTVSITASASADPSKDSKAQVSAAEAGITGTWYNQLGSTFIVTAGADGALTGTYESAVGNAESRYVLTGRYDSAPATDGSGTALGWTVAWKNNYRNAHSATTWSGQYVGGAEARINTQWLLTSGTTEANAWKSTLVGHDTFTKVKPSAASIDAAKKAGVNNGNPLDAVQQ
NADPH oxidase 4 (Homo sapiens), sequence (Q9NPH5 whole entry, looked up): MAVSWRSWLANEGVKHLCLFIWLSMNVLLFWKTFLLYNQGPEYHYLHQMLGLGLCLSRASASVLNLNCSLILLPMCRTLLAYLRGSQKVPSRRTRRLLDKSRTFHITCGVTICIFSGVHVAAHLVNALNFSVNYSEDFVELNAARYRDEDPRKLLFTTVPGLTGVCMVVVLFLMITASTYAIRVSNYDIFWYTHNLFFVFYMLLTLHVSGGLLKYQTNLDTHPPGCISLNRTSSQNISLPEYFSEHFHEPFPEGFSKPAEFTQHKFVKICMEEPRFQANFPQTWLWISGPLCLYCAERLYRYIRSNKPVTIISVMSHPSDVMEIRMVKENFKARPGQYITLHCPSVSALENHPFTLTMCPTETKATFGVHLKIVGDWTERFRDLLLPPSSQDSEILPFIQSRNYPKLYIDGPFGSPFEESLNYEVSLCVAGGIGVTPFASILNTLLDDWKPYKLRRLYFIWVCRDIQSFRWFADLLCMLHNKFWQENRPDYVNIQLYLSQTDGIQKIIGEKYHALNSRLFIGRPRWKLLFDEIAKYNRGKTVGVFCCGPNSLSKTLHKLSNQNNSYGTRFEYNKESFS
NADPH oxidase 2 (Homo sapiens), sequence (P04839 whole entry, looked up): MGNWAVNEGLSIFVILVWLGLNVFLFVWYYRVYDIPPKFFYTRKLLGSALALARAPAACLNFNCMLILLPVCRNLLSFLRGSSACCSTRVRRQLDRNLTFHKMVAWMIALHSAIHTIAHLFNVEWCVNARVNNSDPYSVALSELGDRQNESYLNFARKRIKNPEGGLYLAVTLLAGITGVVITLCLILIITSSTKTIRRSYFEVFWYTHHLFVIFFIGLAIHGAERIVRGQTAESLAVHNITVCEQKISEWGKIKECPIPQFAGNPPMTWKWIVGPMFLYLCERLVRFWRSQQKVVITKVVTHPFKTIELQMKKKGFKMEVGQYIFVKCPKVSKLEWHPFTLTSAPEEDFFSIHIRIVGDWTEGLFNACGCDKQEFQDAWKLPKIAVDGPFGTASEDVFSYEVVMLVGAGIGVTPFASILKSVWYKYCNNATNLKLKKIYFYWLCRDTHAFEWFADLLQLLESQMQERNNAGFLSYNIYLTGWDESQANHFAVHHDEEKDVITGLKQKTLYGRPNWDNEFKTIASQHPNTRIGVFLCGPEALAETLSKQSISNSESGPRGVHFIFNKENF

Row | SMILES | composite z-score [1] | z-score [2] | z-score [3] | z-score [4] | z-score [5] | composite z-score [6] | composite z-score [7] | composite z-score (Torsin-1A (Homo sapiens) [8]) | composite z-score (Torsin-1A (Homo sapiens) [9]) | composite z-score [10] | z-score [11] | composite z-score [12] | z-score [13] | z-score [14] | z-score [15] | z-score [16] | z-score [17] | z-score [18] | z-score [19] | z-score [20]
1 | C=CC[C@]1(C(=O)NCC(O)CO)COC(c2ccc(OCCCO)cc2)=N1 (stereo not given in full) | 0.359 | 0.154 (inactive) | -0.055 (inactive) | 0.792 (inactive) | -0.282 (inactive) | -0.486 | 0.109 | 0.185 | 1.03 | -0.495 | -0.353 (inactive) | 0.174 | 3.8 (inactive) | 0.203 (inactive) | 0.99 (inactive) | 0.545 (inactive) | 0.18 | -0.261 (inactive) | 0.914 (inactive) | 0.462
2 | O=C(NCCN1CCOCC1)[C@@H]1c2ccccc2C(=O)N(Cc2ccccc2C(F)(F)F)[C@H]1c1ccc(CO)cc1 | -0.316 | -0.0154 (inactive) | 0.151 (inactive) | 0.324 (inactive) | -1.32 (inactive) | -1.12 | -0.224 | -0.691 | 0.0912 | -0.112 | 0.736 (inactive) | -0.418 | 2.76 (inactive) | -0.191 (inactive) | 1.15 (inactive) | 0.158 (inactive) | -0.328 | 0.523 (inactive) | 0.484 (inactive) | 0.772
3 | O=C1[C@H]2C=C(I)[C@H](C[C@@H]2OCCCCCCO)[C@@]12CO2 | -0.302 | 0.567 (inactive) | -0.04 (inactive) | 1.21 (inactive) | 1.77 (inactive) | -0.324 | 0.255 | 0.349 | 0.541 | 1.07 | -1.02 (inactive) | 0.0834 | 5.11 (inactive) | 0.713 (inactive) | 0.487 (inactive) | 0.035 (inactive) | -0.251 | -0.212 (inactive) | 0.645 (inactive) | -1.22
4 | O=C1c2ccccc2[C@@]2(Cc3ccccc3N(Cc3ccccc3)C2=O)[C@H](c2ccc(CO)cc2)N1Cc1ccccc1Cl | -0.131 | -1.35 (inactive) | -1.09 (inactive) | -0.322 (inactive) | 0.164 (inactive) | -0.463 | -0.13 | -1.29 | 0.454 | -0.971 | -0.29 (inactive) | -0.0479 | 0.705 (inactive) | 0.387 (inactive) | -0.113 (inactive) | 0.18 (inactive) | 0.272 | -0.534 (inactive) | -0.644 (inactive) | -1.11
